Measurements from PubChem BioAssay (Tox21).
Where “and” joins values, the source holds several entries; their conditions need not be identical. Equal values may be shown once. Records with an inconclusive call do not appear. Entries that show only a call come without a potency. A structure can be active in one record and inactive in another. Calls of active or inactive are those of the source. Unless noted, calls follow the shape of the dose curve; as a rule, active = well fitted curve in the direction sought with a large enough effect in the repeat runs; inconclusive = weak or mixed curves; inactive = no such curve, though single readings can be large; an effect the other way counts as inactive or inconclusive.

How the values were obtained:
[1] = qHTS assay to identify small molecule antagonists of the estrogen receptor alpha (ER-alpha) signaling pathway - cell viability counter screen (AID 743074; calls by dose curve;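 also: HEK293 cells carrying ER-alpha-UAS-bla reporter stimulated with 17beta-estradiol; nearly all actives have a fitted effect of over 45% in size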)
[2] = biological target: Estrogen receptor (Homo sapiens) (UniProt P03372); assay: qHTS assay to identify small molecule agonists of the estrogen receptor alpha (ER-alpha) signaling pathway (AID 743075; calls by dose curve;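 also: HEK293 GripTite cells with ER-alpha and UAS-driven beta-lactamase reporter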)
[3] = biological target: Estrogen receptor (Homo sapiens) (UniProt P03372); assay: qHTS assay to identify small molecule agonists of the estrogen receptor alpha (ER-alpha) signaling pathway using the BG1 cell line (AID 743079); also: nearly all actives have a fitted effect of over 20% in size
[4] = qHTS assay to identify small molecule antagonists of the estrogen receptor alpha (ER-alpha) signaling pathway using the BG1 cell line (AID 743080; calls by dose curve;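 also: BG1 cells stimulated with 17beta-estradiol alongside compound; series mostly up to about 70 µM; nearly all actives have a fitted effect of over 25% in size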)
Method in brief: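 Endogenous full-length ER-alpha in BG1-Luc-4E2 cells drives a stably integrated 4×ERE luciferase gene; compounds were tested against 17beta-estradiol over 21.5 h, with luminescence and multiplexed viability fluorescence recorded.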

[5] = qHTS assay to identify small molecule antagonists of the estrogen receptor alpha (ER-alpha) signaling pathway using the BG1 cell line - cell viability counter screen (AID 743081);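 also: compound given together with 17beta-estradiol as the ER stimulus; series mostly up to about 70 µM; nearly all actives have a fitted effect of over 45% in size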
Aromatase (Homo sapiens) = Aromatase (Homo sapiens) (UniProt P11511); assay: qHTS assay to identify aromatase inhibitors (AID 743083); also: series mostly up to about 70 µM; nearly all actives have a fitted effect of over 55% in size
[6] = qHTS assay to identify aromatase inhibitors - cell viability counter screen (AID 743084);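 also: cells stimulated with testosterone during compound exposure; nearly all actives have a fitted effect of over 55% in size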; also: potency is read from the fitted curve at half-maximal effect
[7] = biological target: Aryl hydrocarbon receptor (Homo sapiens) (UniProt P35869); assay: qHTS assay to identify small molecule that activate the aryl hydrocarbon receptor (AhR) signaling pathway (AID 743085); also: nearly all actives have a fitted effect of over 15% in size; also: potency is read from the fitted curve at half-maximal effect;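 as to activation: HG2L7.5c1 human HepG2 liver cells with stably integrated DRE-driven firefly reporter; series mostly up to about 70 µM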
Method in brief: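 Steps: seed HepG2-AhR-luc cells; allow 5 h at 37C; pin-transfer test compound or vehicle; incubate 24 h at 37C; add viability dye (30 min, 37C) and read fluorescence; add luciferase substrate (30 min, RT) and read luminescence.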

[8] = biological target: Peroxisome proliferator-activated receptor gamma (Homo sapiens) (UniProt P37231); assay: qHTS assay to identify small molecule agonists of the peroxisome proliferator-activated receptor gamma (PPARg) signaling pathway (AID 743094; active = well fitted activation curve with a large enough effect in the signal ratio in the repeat runs, not every such curve was filed as active; the % refers to the signal ratio)
Method in brief: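 Quantitative HTS agonist mode: stable HEK293H line with UAS-beta-lactamase reporter under PPARg control, 17 h compound exposure at 37C, fluorescence after 1 h FRET substrate loading at room temperature.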

[9] = biological target: Peroxisome proliferator-activated receptor gamma (Homo sapiens) (UniProt P37231); assay: qHTS assay to identify small molecule antagonists of the peroxisome proliferator-activated receptor gamma (PPARg) signaling pathway (AID 743191; calls by dose curve; also: series mostly up to about 63 µM; nearly all actives have a fitted effect of over 30% in size)
Method in brief: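 Beta-lactamase reporter under UAS control in HEK293H PPARg-bla cells; compound treatment 17 h at 37C. Read-out: fluorescence intensity after 1 h room-temperature incubation with LiveBLAzer B/G FRET substrate.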

[10] = qHTS assay to identify small molecule antagonists of the peroxisome proliferator-activated receptor gamma (PPARg) signaling pathway - cell viability counter screen (AID 743194); also: nearly all actives have a fitted effect of over 55% in size
Method in brief: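 Viability was measured as CellTiter-Glo luminescence in GeneBLAzer PPARg UAS-bla HEK293H cells. These cells had been exposed 17 h at 37 C to compounds together with rosiglitazone at 50 nM final, with the beta-lactamase readout taken in the same wells.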

[11] = qHTS assay for small molecule agonists of the antioxidant response element (ARE) signaling pathway - cell viability counter screen (AID 743203; calls by dose curve; also: nearly all actives have a fitted effect of over 55% in size)
Method in brief: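 Seeded at 2,000 cells/well, ARE-bla HepG2 cells were incubated 5 hrs before compound addition. After 16 hrs of treatment at 37C with 5% CO2, CellTiter-Glo reagent was added and luminescence read 30 min later.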

[12] = qHTS assay for small molecule activators of the heat shock response signaling pathway - cell viability counter screen (AID 743209); also: nearly all actives have a fitted effect of over 50% in size
Method in brief: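 First, HSE-bla HeLa cells were seeded at 1500 cells/well and kept overnight at 37 C. Next, compounds were pinned in and incubated 5 h. After the FRET substrate step, CellTiter-Glo was added and luminescence read 30 min later.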

[13] = qHTS assay to identify small molecule agonists of the peroxisome proliferator-activated receptor delta (PPARd) signaling pathway - cell viability counter screen (AID 743211); also: nearly all actives have a fitted effect of over 55% in size
Method in brief: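 Viability of GeneBLAzer PPARd UAS-bla HEK293H cells was assessed after 17 h compound incubation at 37C, using CellTiter-Glo reagent added after the reporter read and luminescence recorded 30 min later.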

[14] = qHTS assay to identify small molecule that activate the aryl hydrocarbon receptor (AhR) signaling pathway - cell viability counter screen (AID 743086);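 also: HepG2 liver cells carrying the AhR DRE luciferase reporter; series mostly up to about 70 µM; nearly all actives have a fitted effect of over 45% in size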
Method in brief: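 Cytotoxicity counter screen: CellTiter-Fluor signal (30 min, 37 C) in 4000 HepG2 cells/well carrying the DRE-luciferase reporter, following 24 h compound exposure at 37 C.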

[15] = qHTS assay for small molecule agonists of the antioxidant response element (ARE) signaling pathway (AID 743202; active = well fitted activation curve with a large enough effect in the signal ratio in the repeat runs, not every such curve was filed as active; the % refers to the signal ratio; also: potency is read from the fitted curve at half-maximal effect)
Method in brief: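 Quantitative high-throughput format in HepG2 cells bearing an integrated ARE-beta-lactamase reporter. Compound exposure lasted 16 h at 37 C, and fluorescence was read 2 h after adding LiveBLAzer B/G substrate at room temperature.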

[16] = qHTS assay for small molecule activators of the heat shock response signaling pathway (AID 743210; active = well fitted activation curve with a large enough effect in the signal ratio in the repeat runs, with a control signal flat, not every such curve was filed as active; the % refers to the signal ratio;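 also: HeLa cells with beta-lactamase reporter driven by heat shock elements; series mostly up to about 63 µM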)
Method in brief: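 HeLa HSE-bla cells, overnight plating; cpd in DMSO 5 h, 37 C; LiveBLAzer B/G FRET substrate 2.5 h RT; fluorescence intensity read.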

[17] = biological target: Estrogen receptor (Homo sapiens) (UniProt P03372); assay: qHTS assay to identify small molecule antagonists of the estrogen receptor alpha (ER-alpha) signaling pathway (AID 743069; active = well fitted curve in the direction sought with a large enough effect in the signal ratio in the repeat runs, not every such curve was filed as active; the % refers to the signal ratio)
Method in brief: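 ER-alpha-UAS-bla GripTite HEK293 line; 2% charcoal-stripped FBS overnight; plated, 4 hr 37C/5% CO2; cpd in DMSO + 17beta-estradiol, 18 hr 37C; LiveBLAzer B/G FRET substrate 2 hr RT; fluorescence intensity.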

[18] = qHTS assay to identify small molecule antagonists of the thyroid receptor (TR) signaling pathway (AID 743065)
Method in brief: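 Antagonism measured as loss of luciferase signal in GH3 cells stably carrying a TRE-luciferase reporter, co-treated with compound and T3 (1 nM final) for 23.5 h at 37 C. Viability was read in the same well by CellTiter-Fluor.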

[19] = test system: thyroid hormone receptor (rat, GH3 cells); assay: qHTS assay to identify small molecule agonists of the thyroid receptor (TR) signaling pathway (AID 743066; calls by dose curve)

Peroxisome proliferator-activated receptor gamma (Homo sapiens), sequence (P37231 whole entry, looked up): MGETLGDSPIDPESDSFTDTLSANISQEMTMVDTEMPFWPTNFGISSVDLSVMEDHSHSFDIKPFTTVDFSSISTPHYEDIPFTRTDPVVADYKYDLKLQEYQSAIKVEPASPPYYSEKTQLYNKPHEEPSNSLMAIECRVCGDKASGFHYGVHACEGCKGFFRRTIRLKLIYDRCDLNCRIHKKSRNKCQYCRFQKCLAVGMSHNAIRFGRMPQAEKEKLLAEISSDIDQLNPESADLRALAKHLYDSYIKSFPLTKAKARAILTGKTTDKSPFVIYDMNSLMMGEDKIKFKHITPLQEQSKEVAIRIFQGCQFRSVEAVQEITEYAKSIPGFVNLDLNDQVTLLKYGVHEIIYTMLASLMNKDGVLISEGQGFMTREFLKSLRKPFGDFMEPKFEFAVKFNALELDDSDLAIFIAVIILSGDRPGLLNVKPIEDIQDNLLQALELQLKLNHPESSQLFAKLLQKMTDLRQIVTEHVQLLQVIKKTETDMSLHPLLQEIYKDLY
Estrogen receptor (Homo sapiens), sequence (P03372 whole entry, looked up): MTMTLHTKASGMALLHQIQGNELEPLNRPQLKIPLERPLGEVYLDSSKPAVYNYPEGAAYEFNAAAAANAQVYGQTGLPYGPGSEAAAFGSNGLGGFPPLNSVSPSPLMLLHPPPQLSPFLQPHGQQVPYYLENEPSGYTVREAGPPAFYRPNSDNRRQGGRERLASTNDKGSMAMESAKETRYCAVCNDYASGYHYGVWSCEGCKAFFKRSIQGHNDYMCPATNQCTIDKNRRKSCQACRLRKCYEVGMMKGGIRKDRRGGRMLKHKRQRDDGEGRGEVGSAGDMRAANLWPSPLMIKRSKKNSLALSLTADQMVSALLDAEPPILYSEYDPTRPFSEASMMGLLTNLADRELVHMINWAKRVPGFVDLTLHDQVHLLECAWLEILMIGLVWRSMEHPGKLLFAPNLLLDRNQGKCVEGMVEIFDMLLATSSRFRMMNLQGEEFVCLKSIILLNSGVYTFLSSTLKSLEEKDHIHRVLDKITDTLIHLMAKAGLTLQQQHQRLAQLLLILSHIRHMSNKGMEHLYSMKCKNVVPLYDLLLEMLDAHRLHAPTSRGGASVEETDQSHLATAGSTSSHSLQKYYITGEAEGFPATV
Aryl hydrocarbon receptor (Homo sapiens), sequence (P35869 whole entry, looked up): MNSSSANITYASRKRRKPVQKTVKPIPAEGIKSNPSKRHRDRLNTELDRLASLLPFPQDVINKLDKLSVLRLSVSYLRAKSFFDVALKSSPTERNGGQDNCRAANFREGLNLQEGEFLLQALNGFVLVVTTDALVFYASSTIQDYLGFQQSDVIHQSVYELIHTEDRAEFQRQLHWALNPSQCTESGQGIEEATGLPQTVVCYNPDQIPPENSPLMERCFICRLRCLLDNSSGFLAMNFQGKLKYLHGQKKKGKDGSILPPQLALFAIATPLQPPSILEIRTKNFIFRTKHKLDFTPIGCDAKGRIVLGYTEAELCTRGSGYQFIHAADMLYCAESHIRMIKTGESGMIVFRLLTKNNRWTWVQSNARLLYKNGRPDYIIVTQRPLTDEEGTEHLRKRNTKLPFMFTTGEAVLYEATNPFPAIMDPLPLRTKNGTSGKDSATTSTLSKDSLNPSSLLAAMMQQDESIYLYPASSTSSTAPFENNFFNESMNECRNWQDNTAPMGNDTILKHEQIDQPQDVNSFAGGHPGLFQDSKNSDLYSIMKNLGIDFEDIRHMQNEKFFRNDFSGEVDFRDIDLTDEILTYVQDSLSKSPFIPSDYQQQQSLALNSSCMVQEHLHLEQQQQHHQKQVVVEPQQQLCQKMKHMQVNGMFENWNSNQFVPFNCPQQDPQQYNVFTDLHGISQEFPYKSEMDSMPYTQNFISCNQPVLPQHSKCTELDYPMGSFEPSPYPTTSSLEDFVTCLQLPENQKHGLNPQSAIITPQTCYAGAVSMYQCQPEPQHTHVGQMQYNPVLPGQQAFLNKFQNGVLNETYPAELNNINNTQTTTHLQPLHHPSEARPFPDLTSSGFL
Aromatase (Homo sapiens), sequence (P11511 whole entry, looked up): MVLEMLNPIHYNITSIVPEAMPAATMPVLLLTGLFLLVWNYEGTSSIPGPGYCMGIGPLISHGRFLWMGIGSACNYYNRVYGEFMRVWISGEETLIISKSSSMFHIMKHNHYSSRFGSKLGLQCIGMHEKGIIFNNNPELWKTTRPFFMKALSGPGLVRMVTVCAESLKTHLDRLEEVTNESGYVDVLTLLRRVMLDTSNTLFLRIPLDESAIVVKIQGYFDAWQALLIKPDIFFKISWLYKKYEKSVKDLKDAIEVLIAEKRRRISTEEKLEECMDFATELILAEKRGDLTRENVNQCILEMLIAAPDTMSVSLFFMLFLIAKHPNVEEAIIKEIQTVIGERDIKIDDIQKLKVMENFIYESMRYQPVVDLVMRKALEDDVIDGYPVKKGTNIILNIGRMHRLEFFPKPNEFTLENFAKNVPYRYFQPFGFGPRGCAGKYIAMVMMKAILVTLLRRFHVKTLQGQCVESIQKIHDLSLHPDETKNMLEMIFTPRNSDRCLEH

| SMILES | Potency [1] | Potency [2] | Potency [3] | Potency [4] | Potency [5] | Potency (Aromatase (Homo sapiens)) | Potency [6] | Potency [7] | Potency [8] | Potency [9] | Potency [10] | Potency [11] | Potency [12] | Potency [13] | Potency [14] | Potency [15] | Potency [16] | Potency [17] | Potency [18] | Potency [19] |
| --- | --- | --- | --- | --- | --- | --- | --- | --- | --- | --- | --- | --- | --- | --- | --- | --- | --- | --- | --- | --- |
| Nc1ccc(Nc2ccccc2)cc1 | inactive | inactive | inactive | inactive | inactive | inactive | 61.1 µM (active) and inactive | inactive | inactive | inactive | inactive | inactive | inactive | inactive |  |  |  |  |  |  |
| c1ccc(Nc2ccccc2)cc1 | inactive |  |  |  | inactive | inactive | inactive | inactive | inactive | inactive | inactive | inactive | inactive | inactive | inactive | inactive | inactive |  |  |  |
| Cc1c(OCC(F)(F)F)ccnc1CS(=O)c1nc2ccccc2[nH]1 (stereo not given) | inactive |  |  |  | inactive | inactive | inactive | 4.22 µM (active) and 19.3 µM (active) | inactive | inactive | inactive | inactive | inactive |  | inactive | 8.41 µM (active) |  |  |  |  |
| Nc1ncnc2nc[nH]c12 | inactive | inactive | inactive | inactive | inactive | inactive | inactive | inactive | inactive |  | inactive |  | inactive |  | inactive | inactive | inactive | inactive |  |  |
| Cc1cc2nc3c(=O)[nH]c(=O)nc-3n(C[C@H](O)[C@H](O)[C@H](O)CO)c2cc1C | inactive |  |  |  |  |  |  |  |  |  | inactive | inactive | inactive | inactive |  |  |  |  | inactive | inactive |
| CN(C)c1nc(N(C)C)nc(N(C)C)n1 | inactive |  |  |  | inactive |  |  |  |  |  | inactive | inactive | inactive | inactive | inactive | inactive |  |  |  |  |
